{"source": "PubChem BioAssay AID1918969", "about": "(ICCB-Longwood Screening Facility, Harvard Medical School, 2023)", "note": "About 280 (0.15%) of roughly 190,000 compounds were called active. This excerpt belongs to a sample that is enriched for actives. Values without a mark were called inactive. No stated cut-off is given here; in the data, active means inhibition above about 27% (passing the limit was not always enough); inactive means the rest."}
{"system": "HCMV UL50-UL53 nuclear egress complex (human cytomegalovirus)", "experiment": "HCMV nuclear egress complex disruptors – biochemical, HTRF (AID 1918969)", "conditions": "HTRF UL50-UL53 interaction, normalized percent inhibition; stronger effect = higher value; concentration not given here"}
{"smiles": "Cc1c(C(=O)O)sc2ncnc(N3CCN(c4ccccn4)CC3)c12", "inhibition": "-8.6%"}
{"smiles": "CNc1nc(OC)nc(N(C)C)n1", "inhibition": "11.3%"}
{"smiles": "O=C(NC1CCCCC1)c1ccc(-n2ccc3ccccc32)s1", "inhibition": "37.9% (active)"}
{"smiles": "CCOc1cc(/C=C2/C(=O)N(c3nn[nH]n3)N=C2C)cc(Cl)c1OCC", "inhibition": "-8.7%"}
{"smiles": "O=C(NC1CCCC1)c1ccc(Br)s1", "inhibition": "-3.7%"}
{"smiles": "S=C(c1ccncc1)N1CCOCC1", "inhibition": "-13.4%"}
{"smiles": "O=C(Oc1ccccc1)c1cccc(C(=O)Oc2ccccc2)c1F", "inhibition": "-13.9%"}
{"smiles": "Fc1cccc(Cl)c1CSc1nnc(-c2c[nH]c3ccccc23)o1", "inhibition": "15.6%"}
{"smiles": "CC1CN(Cn2[nH]c(=O)ccc2=O)CC(C)O1", "note": "(centres undefined)", "inhibition": "-7.4%"}
{"smiles": "CCOCCCNC(=O)N1Cc2c(sc3c2CCCC3)-n2cccc2C1c1ccc(N(C)C)cc1", "note": "(centres undefined)", "inhibition": "-33.4%"}
{"smiles": "CC(NC(=O)NCc1ccccc1)c1nc(-c2ccncc2)n[nH]1", "note": "(centres undefined)", "inhibition": "8.4%"}
{"smiles": "CC1=C(C(=O)OCCOc2ccccc2)C(c2cccnc2)C2=C(CC(c3ccc(Cl)cc3)CC2=O)N1", "note": "(centres undefined)", "inhibition": "-27.9%"}
{"smiles": "Cc1nc(Nc2ccc(NC(=O)C(C)(C)C)cc2)cc(N(C)C)n1", "inhibition": "7.9%"}
{"smiles": "COc1ccc(OC)c(NC(=O)c2cc3c([nH]c2=O)CC(C)(C)CC3=O)c1", "inhibition": "3.5%"}
{"smiles": "O=C(CN1C(=O)c2ccccc2C1=O)Nc1ccc2c(c1)CCC(=O)N2", "inhibition": "-46%"}
{"smiles": "COc1nc(N)c(C#N)c(-c2ccccc2)c1C#N", "inhibition": "5.4%"}
{"smiles": "Cc1ccc(-n2c(=O)c3c(n4c(SCC(N)=O)nnc24)-c2ccccc2CC32CCCCC2)cc1", "inhibition": "-17.8%"}
{"smiles": "O=C(O)CCCOc1ccc(Cl)cc1", "inhibition": "-22.4%"}
{"smiles": "CCCc1noc(-c2cc(S(N)(=O)=O)ccc2OC)n1", "inhibition": "3.5%"}
{"smiles": "CCOC(C(=O)c1ccccc1)c1ccccc1", "note": "(centres undefined)", "inhibition": "1.5%"}
{"smiles": "CCN(CC)S(=O)(=O)c1ccc2c(c1)nc(CCC(=O)OCC#N)n2C", "inhibition": "-6%"}
{"smiles": "CCN(CC)c1nc(-c2ccccc2O)nc2ccccc12", "inhibition": "-4.1%"}
{"smiles": "CCOc1cccc(C(=O)Nc2ccccc2C(=O)OC)c1", "inhibition": "9.1%"}
{"smiles": "Cc1ccc(N2C(=O)/C(=C/c3ccc(OCC(=O)O)c(Br)c3)C(=O)NC2=S)cc1", "inhibition": "-28.5%"}
{"smiles": "CCOc1ccc(N2CC(c3nc4ccccc4n3CCOc3ccc(OC)cc3)CC2=O)cc1", "note": "(centres undefined)", "inhibition": "-33.2%"}
{"smiles": "Cc1cc(=O)n2[nH]c(CN(C(=O)CC(C)C)c3ccc(Cl)cc3)nc2n1", "inhibition": "-9.7%"}
{"smiles": "CCOC(C)=C(C#N)C#N", "inhibition": "5.1%"}
{"smiles": "Cc1ccc(Sc2c(C)[nH]n(-c3ccccc3)c2=O)cc1", "inhibition": "-26%"}
{"smiles": "Cc1ccc(NC(=O)CCCc2nc3cccnc3n2CCC(C)C)cc1", "inhibition": "-10.6%"}
{"smiles": "CCN(C(=O)CSc1nnc(CN(c2ccc(F)cc2)S(C)(=O)=O)n1C)c1ccccc1", "inhibition": "-23.6%"}
{"smiles": "Cc1ccc(C(=O)NCC(=O)NC2CC2)cc1", "inhibition": "-17.5%"}
{"smiles": "CC1=NOC(=O)C1C(c1cccc(Br)c1)c1c(C)[nH]n(-c2ccccc2)c1=O", "note": "(centres undefined)", "inhibition": "59.5% (active)"}
{"smiles": "COC(=O)c1cc(OC(=O)c2cc(OC)cc(OC)c2)cc(C(=O)OC)c1", "inhibition": "6.8%"}
{"smiles": "COC(=O)c1ccc(C)c(NS(=O)(=O)c2ccc3c(c2)c(=O)sn3C)c1", "inhibition": "-31.7%"}
{"smiles": "CC(C)CN(CC(C)C)C(=O)CCN1C(=O)c2ccccc2C1=O", "inhibition": "-21.3%"}
{"smiles": "COC(=O)c1sccc1NC(=O)Cn1c(=O)nc(-c2ccccc2F)c2cc(Cl)ccc21", "inhibition": "-19.3%"}
{"smiles": "CCOc1ccc(NC(=O)CS(=O)(=O)c2cccc3nsnc23)cc1", "inhibition": "-37.5%"}
{"smiles": "Cc1cc(NC(=O)c2ccc(N(C)C)cc2)no1", "inhibition": "1.2%"}
{"smiles": "Cc1ccc(S(=O)(=O)C2(C(=O)N3CCc4ccccc43)CC2)cc1", "inhibition": "1%"}
{"smiles": "Cc1noc(C)c1C(=O)c1c(C)[nH]n(-c2ccccc2)c1=O", "inhibition": "-25.3%"}
{"smiles": "CCc1nc2cccnc2n1-c1ccc(CC(=O)N2CCOCC2)cc1", "inhibition": "-27.2%"}
{"smiles": "O=C(NCc1cc2ccccc2s1)c1ccc(N2CCOCC2)nc1", "inhibition": "-4.6%"}
{"smiles": "CCc1nc(-c2cc(S(=O)(=O)N3CCCC(C(=O)Nc4ccc(C)c(F)c4)C3)c(C)s2)no1", "note": "(centres undefined)", "inhibition": "-9.2%"}
{"smiles": "N#CC(=C=[N-])c1nc2ccccc2nc1-[n+]1cccc(NC(=O)c2ccc(Br)o2)c1", "inhibition": "-17.4%"}
{"smiles": "O=C(NC1CCCCCCC1)c1cccs1", "inhibition": "-0.7%"}
{"smiles": "CCN(CC)S(=O)(=O)c1ccc(N=Nc2c(O)[nH]c(=S)[nH]c2=O)cc1", "inhibition": "-70.2%"}
{"smiles": "CCn1c(=O)c(=O)n(CC)c2cc(N3CCCCC3)c(NC(=O)c3ccccc3)cc21", "inhibition": "-23.2%"}
{"smiles": "COc1ccccc1-c1nnc(SCC(=O)Nc2cccc3nsnc23)n1-c1ccccc1", "inhibition": "-31.2%"}
{"smiles": "N#CC(C#N)=C1SCN(c2cccc(Cl)c2)CS1", "inhibition": "-5%"}
{"smiles": "O=C1CN(S(=O)(=O)c2ccc(-c3ccc(=O)[nH]n3)s2)c2ccccc2N1", "inhibition": "-43.4%"}
{"smiles": "CCOC(=O)c1sc2cccc(F)c2c1S(=O)(=O)N1CC=C(c2ccccc2)CC1", "inhibition": "6.4%"}
{"smiles": "Cc1ccc(C(CNC(=O)Nc2ccccc2)N2CCN(C)CC2)cc1", "note": "(centres undefined)", "inhibition": "-33.4%"}
{"smiles": "CN(C(=O)CSc1nc(-c2ccccc2)cc(-c2ccco2)c1C#N)c1ccccc1", "inhibition": "-15.3%"}
{"smiles": "COc1ccccc1CNC(=O)C1CCN(c2ncnc3c2sc2nc(C)cc(-c4ccccc4)c23)CC1", "inhibition": "-7.4%"}
{"smiles": "CCN(CC)c1ccc2cc(-c3csc(-c4nc(-c5cc6ccc(N(CC)CC)cc6oc5=O)cs4)n3)c(=O)oc2c1", "inhibition": "-0.5%"}
{"smiles": "Cc1cccc(NC(c2ccccn2)c2ccc3cccnc3c2O)n1", "note": "(centres undefined)", "inhibition": "-53.1%"}
{"smiles": "CCOC(=O)c1cc(Nc2cc(OCC)ccc2OCC)c2cc(C)ccc2n1", "inhibition": "-15.8%"}
{"smiles": "Nc1nc(Nc2ccccc2)sc1C(=O)c1ccc(Br)cc1", "inhibition": "-4.3%"}
{"smiles": "CC(C(=O)Nc1ccc(S(=O)(=O)N2CCCC2)cc1)N(C)Cc1ccc(F)cc1", "note": "(centres undefined)", "inhibition": "-5%"}
